Measured values as given in PubChem BioAssay (NCI).
Values joined by “and” are separate entries in the source; they are usually repeats but may differ in a detail not shown here. Equal entries are not always repeated. Compounds without any hit were thinned out: in the full panel of roughly 83,000, 20% have a hit.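 Values shown are percent growth following 48 h exposure of cells in 96-well plates to a single concentration of compound; below 10 was considered active.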 Active and inactive are the calls of the source.

Each compound was assayed on COLO 205 colon (assay: NCI-60 one-dose screen, 48 h (100 = growth as untreated, 0 = no growth, -100 = all killed)). Conditions: 10 µM.
Description: Cells are grown in 96 well plates and exposed to the test compound for 48 hours. Compounds are tested at a single concentration, which is 10^-5 M for most compounds. The reported endpoint is percent growth (GI% or GIPRCNT), where numbers from 0 - 100% represent growth inhibition, and numbers from -100% - 0 represent cell death. For example, a value of 40 represents 60% growth inhibition. A value of 0 means no net growth occurred over the course of the experiment. A value of -40 indicates 40% of cells at the beginning of the experiment died by the end of the experiment. A value of -100 means all cells are dead at the end of the experiment.
NCI-60 Human Tumor Cell Lines Screen was performed using the standard one-dose NCI protocol, which is described in more detail at https://dtp.cancer.gov/discovery_development/nci-60/default.htm.
Compounds with GIPRCNT values below 10 were considered active. Activity score was based on GIPRCNT using the following formula: […]
Score is 0 for GIPRCNT values of 100 or above, 50 for GIPRCNT values of 0, and 100 for GIPRCNT values of -100.

Row | SMILES | growth
1 | CN(C)C(=O)c1ccc(SC(=S)NCc2ccccc2)cc1 | 101% (inactive)
2 | O=C(O)c1c(Cl)c(Cl)c(Cl)c(Cl)c1-c1c2cc(I)c(=O)c(I)c-2oc2c(I)c(O)c(I)cc12 | 121% (inactive) and 108% (inactive) and 119% (inactive)
3 | O=C(Nc1c(Cl)cccc1Cl)Oc1cccc2cccnc12 | 52.4% (inactive)

Same assay, conditions: 10 µM unless noted

Row | SMILES | growth
4 | C[N+](C)=c1ccc2nc3c(cc(NCCCNc4cc5oc6cc(=[N+](C)C)ccc-6nc5c5ccccc45)c4ccccc43)oc-2c1 | -64.9% (active)
5 | C/C=C1\SC(=S)NC1=O | 104% (inactive)
6 | NC(=S)N/N=C\c1nccc2c(C(F)(F)C(F)(F)C(F)(F)F)cccc12 | 16.5% (inactive)
7 | CNC(=O)N/N=C/c1ccc([N+](=O)[O-])o1 | 109% (inactive)
8 | COC(=O)c1nc(=S)[nH]c(C(=O)OC)c1C(=O)c1ccc2ccccc2c1 | 96.8% (inactive)
9 | CN(C)C(=O)SC1=C(c2c(Cl)cccc2Cl)C(=O)c2ccccc21 | -81.8% (active)
10 | Oc1c(Br)c(Br)c(O)c(Br)c1Br | -34.4% (active)
11 | NC(=S)N/N=C/c1ccc(Cl)s1 | 105% (inactive)
12 | Oc1c(Br)cc(Cl)cc1C(c1cc(Cl)cc(Br)c1O)C(Cl)(Cl)Cl | 59.2% (inactive)
13 | Cc1ccnc2c1ccc1c(C)ccnc12 | 4.27% (active)
14 | Cc1cc2nc(CS)[nH]c2cc1C | 90.3% (inactive)
15 | Cc1ccc2c(ccc3c[n+]4c5ccccc5ccc4n32)c1 | -34.2% (active)
16 | S=C(N/N=C/c1ccccn1)Nc1ccccn1 | 9.1% (active)
17 | CCCCCCC(C)c1ccccc1O (stereo not given) (tested in a mixture with another compound) | 108% (inactive)
18 | O=C(Nc1cccc(Br)c1)Oc1ccc(Cl)c2cccnc12 | 55.8% [100 µM] (inactive)
19 | CCOC(=O)/C(=C\c1ccc(-c2ccccc2)cc1)C(C)=O | 104% (inactive)
20 | Oc1c(Cl)c2ccccc2c2ccccc12 | 113% (inactive)

Row | SMILES | growth
21 | CC(C)c1ccc2nc3ccc(C(=O)NCCN4CCN(c5ccccc5)CC4)cn3c(=O)c2c1 | 45.8% (inactive)
22 | O=C(O)C1C2CC3C(OC(=O)C31)C2Br (stereo not given) | 97.1% (inactive) and 103% (inactive)
23 | CC(=O)ON=C1C=CC(=C(C#N)c2ccccc2)C=C1 | 90.6% (inactive)
24 | C1=C(c2ccccc2)C(c2ccc(OCCN3CCCCC3)cc2)Oc2ccccc21 (stereo not given) | -55.1% (active)
25 | CCOC(=O)/C=C/c1ccc([N+](=O)[O-])o1 | 40.9% (inactive)
26 | c1ccc2c(c1)Nc1cc3ccccc3cc1N2 | -43.7% (active)
27 | Oc1c(Cl)cc(Cl)c2cccnc12 | 99.9% (inactive) and 85.2% (inactive)
28 | Cc1ccnc(NC(c2ccccc2)c2ccc3cccnc3c2O)c1 (stereo not given) | 36.8% (inactive)
29 | CCN1/C(=C\c2cc[n+](CC)c3ccccc23)C=Cc2ccccc21 | -35.2% (active)
30 | N#CSCc1ccc(Cl)c(CSC#N)c1 | -7.52% (active)
31 | CCCCCCCCCCCCCCCC[N+](C)(CCO)Cc1cnc[nH]1 (stereo not given) | -100% (active)
32 | CN=C(N)N/N=C(\C)c1ccc2c(c1)Cc1cc(/C(C)=N/NC(N)=NC)ccc1-2 | -67.1% (active)
33 | CC(=O)Nc1cccc2cc(O)ccc12 | 106% (inactive) and 110% (inactive) and 104% (inactive)
34 | O=[N+]([O-])c1ccc(N=Nc2ccc(O)cc2O)cc1 | 41.4% (inactive)
35 | S=C(NCCNC(=S)[S][Sn]([c]1ccccc1)([c]1ccccc1)[c]1ccccc1)[S][Sn]([c]1ccccc1)([c]1ccccc1)[c]1ccccc1 | -91.3% (active)
36 | CCOC(=O)c1c(C)[nH]c(CO)c1C | 104% (inactive)
37 | COC(=O)Nc1nc2ccc(C(=O)c3ccccc3)cc2[nH]1 | 0.824% (active) and -17.1% (active) and -22.8% (active)

Same assay, conditions: 100 µM

Row | SMILES | growth
38 | CN(C)C(=O)c1ccc(SC(=S)NCc2ccccc2)cc1 | -11.4% (active)
39 | O=C(O)c1c(Cl)c(Cl)c(Cl)c(Cl)c1-c1c2cc(I)c(=O)c(I)c-2oc2c(I)c(O)c(I)cc12 | -59.9% (active)
40 | O=C(Nc1c(Cl)cccc1Cl)Oc1cccc2cccnc12 | 92.8% (inactive)
